# In PubChem BioAssay AID2315 (National Center for Advancing Translational Sciences (NCATS), 2010):
# In all, about 290,000 compounds went through this assay and about 27,000 (9.3%) were called active. No stated cut-off is given here; in the data, active means inhibition mostly above about 28% (no sharp cut-off); inactive means mostly below about 43%. Many of the other results were omitted from the sample, so actives are more common in it than they were.
# Assay: A qHTS for Small Molecule Inhibitors of Shiga Toxin; further: 0% is about no effect
# Conditions: Vero cells, Shiga toxin protein synthesis inhibition reporter; at 38.7 µM, active compounds read high
row,Structure (SMILES),inhibition
1,C/C(=N\NC(=O)OC(C)(C)C)c1ccc[nH]1,94.2% (active)
2,CC1Sc2ccc(S(=O)(=O)CCC(=O)NCc3ccccc3Cl)cc2NC1=O (stereo unspecified),11.4% (inactive)
3,COc1cc(NC(=O)C2CC(c3ccccc3O)=NO2)c(OC)cc1Cl (stereo unspecified),-12.3% (inactive)
4,COc1ccccc1OCCn1c(SCC(N)=O)nc2ccccc21,-12.1% (inactive)
5,COCCNc1cc(-c2ccccc2)nc2cc(-c3cccc(F)c3)nn12,13.9% (inactive)
6,Cc1ccc(Cl)cc1NC(=O)c1ccccn1,31.5% (active)
7,O=C(NCCCn1ccnc1)c1cc(-c2ccccc2)on1,146% (active)
8,COc1ccc(S(=O)(=O)Nc2ccc(O)c(Sc3nc4ccccc4s3)c2)cc1,-14.7% (inactive)
9,COc1cccc(NC(=O)C2CCCN(c3ncnc4c3nc3n4CCCCC3)C2)c1 (stereo unspecified),-3.78% (inactive)
10,O=C(CCc1ccccc1)NNC(=O)COc1ccc(Cl)cc1,-14.5% (inactive)
11,CCn1c(SCC(=O)Nc2ccc(Br)cc2)nc2sc3c(c2c1=O)CCN(C)C3,18.8% (inactive)
12,S=C(Nc1cccnc1)Nc1ccccn1,-1.64% (inactive)
13,O=C(/C=C/c1ccccc1)c1ccoc1,26% (inactive)
14,O=C(Nc1ccccc1)/C(=C/c1ccc([N+](=O)[O-])cc1)NC(=O)c1ccccc1,0.876% (inactive)
15,O=C(Nc1ccc(F)cc1)c1cc2c(s1)CCCC2,127% (active)
16,O=C(Nc1cccc(S(=O)(=O)N2CCCCC2)c1)c1ccc2c(c1)OCO2,21.9% (inactive)
17,C=CCOc1cccc(CNCc2cccnc2)c1,29% (inactive)
18,CN(Cc1ccccc1)C(=O)c1ccc(NC2=NC3CS(=O)(=O)CC3S2)cc1 (stereo unspecified),-3% (inactive)
19,Cn1c(CNC(=O)c2ccco2)nnc1SCC(=O)N1CCN(c2ccccc2)CC1,4.34% (inactive)
20,CNc1[nH]ncc1[N+](=O)[O-],120% (active)
21,O=C(NCCS(=O)(=O)N1CCN(c2ccccc2F)CC1)c1ccc(Br)o1,-0.576% (inactive)
22,Cc1ccc(S(=O)(=O)N2CCC(C(=O)NCC3CCCO3)CC2)cc1 (stereo unspecified),-25.2% (inactive)
23,COc1ccccc1C(=O)NNC(=O)c1ccc(NC(=O)c2ccccc2)cc1,-13.9% (inactive)
24,COc1ccc(NCCc2ccccn2)cc1,85% (active)

row,Structure (SMILES),inhibition
1,COc1cc(NC(=O)c2ccccc2)c(OC)cc1NC(=O)Cc1ccccc1,-6.61% (inactive)
2,Cc1c(C(=O)NC(=S)NCc2cccnc2)oc2ccccc12,-22.1% (inactive)
3,CC(C)Cn1c(N)c(C(=O)NCc2cccs2)c2nc3ccccc3nc21,-13.1% (inactive)
4,CS(=O)(=O)N1CCc2cc(C(=O)Nc3ccccc3Br)ccc21,50.7% (active)
5,COc1ccc(N(Cc2cc3ccc(C)cc3[nH]c2=O)S(=O)(=O)c2ccccc2)cc1,-1.62% (inactive)
6,Cc1ccc(NC(=O)CCC(=O)N/N=C/c2ccco2)c(C)c1,9.07% (inactive)
7,COc1ccc(-c2cn3ccsc3n2)cc1,43.6% (active)
8,Brc1cccc(-c2nnc3n2CCC3)c1,-4.22% (inactive)
9,Cc1cccc(OCC(=O)Nc2ccc(NC(=O)c3ccco3)c(C)c2)c1,-4.8% (inactive)
10,CCNC(=O)Nc1ccc(S(=O)(=O)Nc2cnc(C)nc2C)cc1,-5.43% (inactive)
11,CCOC(=O)Cn1c(O)c(N=NC(=O)CNC(=O)Cc2ccccc2)c2ccccc21,13.1% (inactive)
12,CCC1CCCCN1C(=S)Nc1ccc(S(=O)(=O)Nc2ncccn2)cc1 (stereo unspecified),8.74% (inactive)
13,CCOC(=O)c1c(NC(=O)c2ccc(S(=O)(=O)N(C)CC3CCCO3)cc2)sc2c1CC(C)(C)NC2(C)C (stereo unspecified),-9.62% (inactive)
14,Cc1nc(C(=O)Nc2ccc(Cl)cc2)sc1C1(C)CC(c2ccccc2)=NO1 (stereo unspecified),-2.44% (inactive)
15,Cc1nn(-c2ccccc2)c(C)c1C(=O)OCC(=O)NC(=O)NC1CCCCC1,-5.78% (inactive)
16,O=C(CSCc1ccc(Cl)cc1)N1CCCCC1,91.4% (active)
17,COc1ccc2[nH]cc(/C=C(/C#N)S(=O)(=O)c3ccccc3)c2c1,-6.23% (inactive)
18,CCOC(=O)N1CCC(NC(=O)CCc2ccccc2)CC1,-1.93% (inactive)
19,Cc1nc2ccccc2nc(C)c1=NOCc1ccc(Cl)cc1Cl,112% (active)
20,CCNC(=S)N(CCN(CC)CC)Cc1cc2cc3c(cc2[nH]c1=O)OCCO3,37.5% (inactive)
21,COc1ccc(NC(=O)CCCC(=O)c2ccccc2)cc1,6.27% (inactive)
22,CC(=O)c1cc(-c2ccccc2)n(CC(=O)NC2CCCCC2)c1C,26.5% (inactive)
23,CC(C)(C)OC(=O)NNc1c2ccccc2nc2ccccc12,77% (inactive)
24,CC(C(=O)NCC1CCCCC1)N(C)Cc1cccc(Cl)c1 (stereo unspecified),25.2% (inactive)

row,Structure (SMILES),inhibition
1,c1ccc(CCc2nc(-c3ccncc3)no2)cc1,60.1% (active)
2,Cc1ccc(C(=O)Nc2ccc(C)c(S(=O)(=O)N(C)C)c2)s1,64.1% (active)
3,O=C(/C=C/Sc1ncn[nH]1)c1ccc(Cl)cc1,32.3% (active)
4,CS(=O)(=O)Nc1cccc(C2=NN(S(=O)(=O)c3ccccc3)C(c3cccs3)C2)c1 (stereo unspecified),-11% (inactive)
5,c1ccc(-c2cn3c(n2)CCc2ccc4cccnc4c2-3)cc1,-6.84% (inactive)
6,CC(Sc1nnc(CNC(=O)c2ccccc2F)n1C)C(=O)Nc1nccs1 (stereo unspecified),-6.1% (inactive)
7,O=C(CN1CCN(c2ccc(O)cc2)CC1)Nc1ccc(-c2ccccc2)cc1,2.35% (inactive)
8,O=C1/C(=C/c2cccs2)SC(=S)N1C1CCS(=O)(=O)C1 (stereo unspecified),-16.1% (inactive)
9,CCN(CC)S(=O)(=O)c1ccc2nc(COC(=O)c3n[nH]c4ccccc34)[nH]c2c1,-12.2% (inactive)
10,CSCCC(NC(=O)c1ccc(Cl)cc1Cl)C(=O)NNC(=O)c1csc(N2CCOCC2)n1 (stereo unspecified),23.2% (inactive)
11,Cc1cc(C)c(OCCN2CC(C)OC(C)C2)c(Br)c1 (stereo unspecified),14.6% (inactive)
12,CCc1ccc(-c2cc3c(=O)n(CC(=O)NCCCN4CCN(Cc5ccccc5)CC4)nc(C)n3n2)cc1,-5.95% (inactive)
13,Cc1ccc(CSc2nc3[nH]ncc3c(=O)[nH]2)cc1,136% (active)
14,COc1ccc(C(=O)/C=C/Nc2ccccn2)cc1,-2.27% (inactive)
15,Cn1nnnc1SCC(=O)Nc1nc2ccccc2s1,25.2% (inactive)
16,COc1ccc(-c2nc3ccccc3c(=O)n2CCc2ccc(O)cc2)cc1,40.9% (inactive)
17,CCC(C)[C@H](NC(=O)N1CCn2c1nc1ccccc12)C(=O)NCc1ccc(OC)cc1 (stereo partly specified),13.9% (inactive)
18,CCOC(=O)CSc1nnc(NC(=O)C2CC(=O)N(c3ccc(F)cc3)C2)s1 (stereo unspecified),-11.5% (inactive)
19,CC12CCC(C(=O)N(NC(=O)c3ccccc3O)C1=O)C2(C)C (stereo unspecified),10.2% (inactive)
20,Cc1ccc(CN2C(=O)N/C(=C/c3cc(C)n(-c4ccccn4)c3C)C2=O)cc1,31.1% (inactive)
21,Cc1cc(C)n2nc(CNS(=O)(=O)c3c(F)c(F)c(F)c(F)c3F)nc2n1,9.24% (inactive)
22,Cc1cc(NC(=O)COc2ccc(Cl)cc2Cl)n(CCC#N)n1,87.8% (inactive)
23,CC(C)CNC(=S)NNC(=O)c1nn(C)cc1Cl,4.35% (inactive)
24,Cc1cc(/C=N/Nc2ccc([N+](=O)[O-])cn2)c(C)n1-c1cccc(C(=O)O)c1,81.9% (active)

row,Structure (SMILES),inhibition
1,Cc1cc(OCC(=O)N2CCN(c3ncccn3)CC2)ccc1Cl,-7.52% (inactive)
2,CN(CC(=O)Nc1ccc(Cl)cc1)C(=O)CNC(=O)c1ccc2ccccc2c1,121% (active)
3,S=C(NNC(=S)NC1CC2C=CC1C2)NC1CC2C=CC1C2 (stereo unspecified),18.6% (inactive)
4,COc1cccc(/C=N/Nc2ccc(Cl)nn2)c1,25.9% (inactive)
5,COc1ccccc1-c1noc(CSc2nc(C)cc(=O)[nH]2)n1,-3.44% (inactive)
6,CCn1c(CSc2nc(C)cc(C)n2)nnc1SCC(N)=O,-9.49% (inactive)
7,CCOc1ccc(C(=O)Nc2cccc(-c3ccc4nncn4n3)c2)cc1,35.1% (inactive)
8,Cc1ccc(C)c(CN2CCC(CNC(=O)Nc3ccc(C)c(F)c3)CC2)c1,9.21% (inactive)
9,O=C(Nc1cccc2ccccc12)c1onc2c1CCCC2,80.7% (active)
10,Cc1ccc(N(Cc2ccc(C(=O)Nc3ccccc3C(=O)NCc3ccco3)cc2)S(C)(=O)=O)cc1C,-16.6% (inactive)
11,COc1ccc(NC(=O)CCCNC(=O)Cn2cnc3sc4c(c3c2=O)CCCC4)cc1OC,-15.7% (inactive)
12,CCN(C(=O)COC(=O)c1cc(NS(=O)(=O)c2ccc(Cl)c([N+](=O)[O-])c2)ccc1O)C1CCCCC1,-7.83% (inactive)
13,CCOC(=O)c1cccc(NC(=O)CCc2nnc3ccc(N4CCOCC4)nn23)c1,-1.45% (inactive)
14,Cc1cc(=O)oc2c3c(cc(OCC(=O)NCc4ccccn4)c12)OC(C)(C)CC3,-3.65% (inactive)
15,Cc1ccc(CNC(=O)C2CCN(S(=O)(=O)c3ccc4nc5c(c(C(=O)O)c4c3)CC(C)CC5)CC2)cc1 (stereo unspecified),19.6% (inactive)
16,C/C(CC(=O)N1CCN(C=O)CC1)=N\NC(=O)c1ccc(Br)cc1,36.4% (inactive)
17,Cc1cccc(NC(=O)CCn2c(=O)oc3ccccc32)c1,63.6% (inactive)
18,CC1CCN(c2oc(-c3ccccc3F)nc2C#N)CC1,69.1% (active)
19,Cc1cc(NC(=O)CCN2CCN(Cc3ccccc3)CC2)ccc1Br,3.31% (inactive)
20,CCCc1nc(-c2cc3cc(C)ccc3[nH]c2=O)no1,-2.41% (inactive)
21,COC(=O)c1ccccc1NC(=O)C1CCN(C(=O)N2CCOc3ccccc32)CC1,8.07% (inactive)
22,Cc1ccc(CNS(=O)(=O)c2ccc3c(c2)N(C)CCO3)cc1,-2.13% (inactive)
23,CCOC(=O)/C(C#N)=C/c1ccc(N2CCCCC2)cc1,111% (active)
24,Oc1ccc(Cl)cc1C1C=C(c2ccc3c(c2)OCO3)NC(c2c(F)cccc2Cl)N1 (stereo unspecified),68.7% (active)
